In all, about 48,000 compounds went through this assay and about 13,000 (27%) showed an effect of 50% or more. The list shows a part of the results.

The assay has as its system Wolbachia pipientis. Put plainly: Anti-Wolbachia Cell-Based Screen. It is filed as functional. The note with it: 5 µM. Details: scale not given: in the data most compounds retested in dose-response had high values.
In the case of `COc1ccc(C(=O)N2CCOC3(CNCCOC3)C2)c(OC)n1` (centres undefined), the “Percent Effect” value is listed as -6.762%.
As for `Cc1ccc(OCC(=O)N2CCN[C@H]3CS(=O)(=O)C[C@H]32)cn1`, the “Percent Effect” value was -8.198%.
`c1cnc(N2CCOCC3(CNCCO3)C2)nc1` (centres undefined): the “Percent Effect” value is -30.03%.
With `C[C@H]1C[C@@H]2CCN(CC3CCOCC3)C[C@H]2O1` the figure was -3.08%; with `CCC[C@]12CN3C[C@](C)(CN(C1)C3c1[nH]c(=O)[nH]c(=O)c1C)C2=O` (some centres undefined), 118.8%.
With `COC[C@]12COC[C@H]1CN(Cc1cccnc1OC)C2` the figure was 3.857%; with `Cc1cc(C)c(CNCC(O)c2ccc(F)c(F)c2)c(C)c1.Cl` (centres undefined), 6.678%.
In the case of `Cc1ncsc1CN1C[C@@H](OCc2ccccn2)[C@H]2OCCC[C@H]21.O=C(O)C(F)(F)F.O=C(O)C(F)(F)F.O=C(O)C(F)(F)F`, the “Percent Effect” value amounted to -3.232%.
To `O=S1(=O)CCC(n2cc(C3=CCN(CCc4ccccc4)CC3)cn2)C1` (centres undefined) belongs -5.355%.
To `CCOc1ccc(C2SCC(=O)Nc3c2c(=O)[nH]n3C(C)C)cc1` (centres undefined) belongs 112%; to `Cc1ccc([C@]2(O)CC[C@H]3CN(Cc4cccnc4)C[C@H]32)nc1`, 129.8%.
To `O=C(O)C(F)(F)F.O=C1[C@H]2CN(Cc3cccs3)C[C@H]2CN1c1cncnc1` belongs 0.1136%.
Take `O=C1NC[C@H]2CN(Cc3ccccn3)CCN12`: the “Percent Effect” value amounted to -1.346%.
Turning to `CCc1ccc(CN2C[C@H](OC)[C@H]3COC[C@H]32)o1.O=C(O)C(F)(F)F`, the “Percent Effect” value was 106.4%.
With `O=C(CC[C@@H]1CCCN2CCCC[C@H]12)NCCc1cc(O)ncn1` the figure was -16.08%; with `Cc1cc(CN2CCN3C[C@H](c4ccccc4)[C@@H](CO)[C@H]3C2)on1`, 124.7%.
With `CNc1cc(C2CCCNC2)nc(C)n1.Cl.Cl` (centres undefined) the figure was 69.51%.
With `CC(C)c1nc(C2CCCNC2)no1.Cl` (centres undefined) the figure was -31.86%; with `C[C@H]1C[C@@H]2CCN(Cc3nccs3)C[C@H]2O1`, -9.973%; with `O=C(c1cnc(-c2ccccc2)s1)N1CCC2(CC1)OCCO2`, -4.517%.
For the compound `O=C(O)C(F)(F)F.c1ccc(NC[C@@H]2CCC[C@@H]3CN(Cc4cccnc4)C[C@@H]32)nc1`, the “Percent Effect” value was found to be 90.18%.
Regarding `Cc1cc(C)nc(Nc2ccc(C3CCCCN3)cn2)n1` (centres undefined), the “Percent Effect” value was 126%.
To `COc1cccc(CN2CCN3C(=O)NC[C@H]3C2)n1` belongs 7.899%.
In the case of `O=C(c1ccoc1)N1CCO[C@@H]2CNC[C@@H]21`, the “Percent Effect” value was determined as 113.2%.
To `Cc1nc(C(=O)N[C@H]2COC[C@@H]2N2CCCCC2)cs1` belongs 100.8%; to `CNC(=O)[C@@H]1[C@H]2CNCCN2C[C@H]1c1ccccc1`, 84.83%.
Take `Cc1csc(CN2CC[C@H]3C[C@H](c4ccncn4)O[C@@H]3C2)n1`: the “Percent Effect” value is 0.9996%.
To `Cc1c(C(=O)O)nnn1Cc1cccc(C(F)(F)F)c1` belongs 6.81%; to `Cc1cc(CN2C[C@@H]3CCCO[C@@H]3[C@H](Nc3ccccn3)C2)no1.O=C(O)C(F)(F)F.O=C(O)C(F)(F)F`, 7.146%; to `COc1ccc(CCN)cc1-c1ccc(O)cc1`, -1.441%.
For `CN(C)C[C@]12COC[C@H]1CN(Cc1ccccn1)C2.O=C(O)C(F)(F)F.O=C(O)C(F)(F)F.O=C(O)C(F)(F)F`, the “Percent Effect” value amounted to -16.37%.
With `Cc1cc(CN2C[C@@H]3COC[C@]3(COCc3csc(C)n3)C2)no1.O=C(O)C(F)(F)F` the figure was -7.222%.
Consider `COCCN1C[C@@H]2[C@@H](OC)CCN(Cc3cccc(C)n3)[C@@H]2C1.O=C(O)C(F)(F)F.O=C(O)C(F)(F)F.O=C(O)C(F)(F)F`, for which the “Percent Effect” value is 0.3153%.
With `Cc1cccc(CC(=O)N2CCCC(N(C)CCCN(C)C)C2)c1` (centres undefined) the figure was 81.85%; with `CC(C)N1CCO[C@H]2CN(C(=O)c3ccncc3F)C[C@H]21.O=C(O)C(F)(F)F`, -21.77%; with `Cn1cnc(S(=O)(=O)N2C[C@H]3CN(Cc4ccccn4)C[C@H]3C2)c1.O=C(O)C(F)(F)F.O=C(O)C(F)(F)F`, 1.449%.
To `Cc1cc(CN2C[C@@H]3COC[C@]3(CNS(C)(=O)=O)C2)no1.O=C(O)C(F)(F)F` belongs -0.4635%; to `CCN1CCN(C)C(=O)C12CCN(C(=O)Cc1ccccn1)CC2.O=C(O)C(F)(F)F`, 105.5%.
As to `Cc1cc(CN2C[C@@H]3CN(C(=O)c4ccco4)CCO[C@@H]3C2)no1.O=C(O)C(F)(F)F`, the “Percent Effect” value is -7.73%.
As for `O=C(O)C(F)(F)F.O=C1[C@@H]2CN(Cc3ccccn3)C[C@H]2CCN1c1cncnc1`, the “Percent Effect” value is on record as 16.77%.
`O=C(c1cccnc1-n1cncn1)N1CCC(Nc2ccccc2)CC1`: the “Percent Effect” value is 0.1986%.
With `CN1C(=O)CCC12CCCN(Cc1nccs1)C2.O=C(O)C(F)(F)F` (centres undefined) the figure was 0.9809%.
For `CN1Cc2ccccc2NC(=O)C12CCNC2` (centres undefined), the “Percent Effect” value is given as 111%.
For `COc1ccc(C(=O)C2CCCN(CCCn3cccn3)C2)c(OC)c1` (centres undefined), the “Percent Effect” value is -1.04%.
`CNC(=O)[C@@]12CCCN(c3ncccn3)[C@@H]1CN(C)C2.O=C(O)C(F)(F)F`: the “Percent Effect” value is reported as -0.06284%.
Consider `Cn1cc(N2C(=O)CC[C@@H]3[C@H]2CCN3Cc2ccncc2)cn1.O=C(O)C(F)(F)F.O=C(O)C(F)(F)F`, for which the “Percent Effect” value is on record as -8.311%.
To `Cc1ccnc(CC(C)N(C)Cc2ccc3c(c2)CCO3)c1` (centres undefined) belongs 8.665%; to `CC(C)=CCN1CCN(C(=O)COc2ccccc2)[C@H]2CS(=O)(=O)C[C@H]21`, -38.59%.
To `Cc1cccc(CN2C(=O)CC[C@H]3[C@@H]2CCN3CC(=O)N(C)C)n1.O=C(O)C(F)(F)F.O=C(O)C(F)(F)F` belongs 6.381%.
To `Cc1ncc2c(c1CNC(=O)C1(C)CC1)CCNC2` belongs -5.654%; to `Fc1ccccc1CN1CCCC2(CCN(c3ncccn3)C2)C1` (centres undefined), -4.552%; to `Cc1nc(C(C)C)sc1C(=O)N1CCN(C2CN3CCC2CC3)CC1` (centres undefined), 76.14%.
Regarding `COc1ncccc1CN1CCC2(CC1)COCCN2C.O=C(O)C(F)(F)F.O=C(O)C(F)(F)F`, the “Percent Effect” value is -5.344%.
As to `FC1(F)CCNCC12CCN(c1cccnc1)C2.O=C(O)C(F)(F)F.O=C(O)C(F)(F)F` (centres undefined), the “Percent Effect” value turned out to be -21.44%.
As for `Cc1cc(NC2CC3(CCN(Cc4ncccc4F)C3)C2)ncn1` (centres undefined), the “Percent Effect” value is given as 100.5%.
For the compound `CCC(O)CN1CCN(C(=O)Cc2ccc(OC)cc2OC)CC1` (centres undefined), the “Percent Effect” value is recorded as 102.8%.
`O=C(O)C(F)(F)F.O=C(O)C(F)(F)F.O=C1CO[C@@H]2CN(CC3CCOCC3)C[C@H]2N1Cc1ccncc1`: the “Percent Effect” value was determined as 87.76%.
Consider `Cc1cccc(Nc2ccc(C3CCCCN3)cn2)n1` (centres undefined), for which the “Percent Effect” value came out at 86.37%.
In the case of `Cc1cccc(CN2CCN3C(=O)NC[C@H]3C2)n1`, the “Percent Effect” value is given as -6.805%.
Take `O=C(N1CCCO1)[C@]12COC[C@H]1CN(Cc1cccnc1)C2.O=C(O)C(F)(F)F.O=C(O)C(F)(F)F`: the “Percent Effect” value is reported as 2.039%.
With `CN(Cc1nc2ccsc2c(=O)[nH]1)C[C@@H]1CCCN2CCCC[C@H]12`, the “Percent Effect” value is listed as 9.481%.
With `OCCN1CCN(Cc2cc3c(cc2Br)OCCO3)CC1` the figure was 1.369%.
For the compound `CCNC(=O)CN1CCSC2(CCCCC2)C1`, the “Percent Effect” value is reported as -30.52%.
Consider `Cl.Cl.c1ccc(COC[C@@H]2CCC[C@@]23CNCCO3)nc1`, for which the “Percent Effect” value was found to be 92.25%.
With `Cc1cc(N2CCCC2c2cccnc2)nc(C)n1` (centres undefined) the figure was -8.687%.
Regarding `CC(C)=CCN1C[C@H]2CC[C@@H]1CN(C(=O)Cc1c(C)nc(C)[nH]c1=O)C2`, the “Percent Effect” value is -7.395%.
For `O=C1CO[C@@H]2CNC[C@H]2N1CC1CC1`, the “Percent Effect” value is given as -15.76%.
As for `CCOC(=O)[C@@H]1[C@H]2CN(C(=O)OC)CCN2C[C@H]1c1ccccc1`, the “Percent Effect” value is recorded as 104.3%.
For the compound `COCCN1C[C@@H](C)[C@@]2(COCCN(C(=O)c3ccccn3)C2)C1.O=C(O)C(F)(F)F.O=C(O)C(F)(F)F`, the “Percent Effect” value is -2.288%.
As to `CCN(CC)C(=O)C1CCC2(CCNCC2)O1.Cl` (centres undefined), the “Percent Effect” value worked out at -5.53%.
With `NC(=O)CN1CCCCC1c1ccc(-n2ccnc2)nc1` (centres undefined) the figure was 114.9%.
To `O=C(O)C(F)(F)F.O=C(O)C(F)(F)F.c1ccc(CO[C@H]2CO[C@@]3(CCN(Cc4ccoc4)C3)C2)nc1` belongs -0.8411%; to `CC(Cc1c(F)cccc1F)NC(=O)CN(CC(N)=O)C(C)C` (centres undefined), 2.304%; to `Cc1nc(CN2CCOC3(CCCC3)C2)no1`, 71.5%.
With `Cc1cccc(CN2C[C@@H]3COC[C@]3(COCC(=O)N(C)C)C2)n1.O=C(O)C(F)(F)F.O=C(O)C(F)(F)F` the figure was 109.1%; with `O=C(N1CCCC1)N1C[C@@H]2CCNC[C@@H]21`, -24.15%.
In the case of `O=C(O)C(F)(F)F.O=C(O)C(F)(F)F.O=C1N(c2cccnc2)CCC12CCCN(Cc1ccco1)C2` (centres undefined), the “Percent Effect” value is 8.384%.
With `OCCN1CCOC2(CCCN(c3ncccn3)C2)C1` (centres undefined) the figure was 10.98%; with `O=C(NCCc1c[nH]cn1)c1ccccc1C1CCNC1` (centres undefined), -4.788%; with `CN(C)[C@@H]1CN(C(=O)Cc2ccsc2)[C@@H]2CCCO[C@H]12.O=C(O)C(F)(F)F`, 105.5%.
`CCOC(=O)[C@@H]1[C@@H](c2ccccc2)CN2CCN(C(C)=O)C[C@H]12`: the “Percent Effect” value came out at 87.07%.
With `Cc1cc(CN(C)C(=O)CN2CCCC2=O)no1` the figure was 135.7%; with `CN(c1ncccc1C#N)C1CCN(Cc2ccncc2)CC1`, -9.884%; with `O=C(Cc1cccnc1)N1C[C@H]2CC[C@@H]1CN(Cc1ccc(F)cc1)C2`, 4.977%.
With `N#Cc1cccc(CN2C[C@@H]3CN(c4ncccn4)C[C@@H]3C2)c1.O=C(O)C(F)(F)F` the figure was 114.7%; with `O=C(c1ccncc1)N1CCN2C[C@H](Oc3cncnc3)C[C@H]2C1`, 8.644%.
Take `CCOCC(O)CN1CCN(C(=O)Cc2ccc(C)nc2)CC1` (centres undefined): the “Percent Effect” value is given as -10.97%.
As to `CCCn1cc(C(=O)NCCS(N)(=O)=O)c2ccccc21`, the “Percent Effect” value is on record as 15.61%.
With `CC(C)c1cc(CN2CCNCC2)no1` the figure was 116.8%; with `O=C(O)C(F)(F)F.O=C(O)C(F)(F)F.c1ccc(N2CC[C@@H]3CN(Cc4ccncc4)CCO[C@@H]3C2)cc1`, -7.726%.
To `CN1CCC(c2cncc(N(C)C)n2)CC1` belongs 94.73%; to `Cc1cccnc1CCNC(=O)[C@@]12CNC[C@@H]1CN(S(C)(=O)=O)C2`, -16.39%.
With `CNC(=O)[C@H]1C[C@@H]2CN(Cc3cccnc3OC)C[C@@H]2N1C(C)=O.O=C(O)C(F)(F)F.O=C(O)C(F)(F)F` the figure was 92.23%; with `CC(C(=O)N1CCCC1)N1CCCN(C(=O)Oc2ccccc2)CC1` (centres undefined), 21.65%.
With `Cc1nc(CN2CCO[C@H]3[C@@H](OCc4ccccn4)CC[C@@H]32)cs1.O=C(O)C(F)(F)F.O=C(O)C(F)(F)F`, the “Percent Effect” value is given as 8%.
With `O=C1[C@H]2CN(C3CCOCC3)C[C@H]2CN1Cc1cccnc1`, the “Percent Effect” value is listed as -4.896%.
For the compound `CN(c1ncccc1C#N)C1CCN(CCc2ccccn2)CC1`, the “Percent Effect” value turned out to be 3.648%.
`O=C(Cc1ccc(O)c(Cl)c1)N1CCN(CC2CC2)[C@@H]2CS(=O)(=O)C[C@@H]21`: the “Percent Effect” value is recorded as 2.879%.
Turning to `CC[C@]12CN3C[C@](C)(CN(C1)C3c1[nH]c(=O)[nH]c(=O)c1C)C2=O` (some centres undefined), the “Percent Effect” value came to 105.1%.
